Screening data deposited in PubChem BioAssay by NMMLSC.
An excerpt weighted towards active compounds, which were near 1.2% of everything screened.
Avidin fluor: avidin bead compound fluorescence profile. Avidin beads, compound fluorescence 488/530 nm, flow cytometry; hits give high values. fluorescence (KMESF) at 10 µM. actives 0.38% (n = 220,000); in the data active means fluorescence above about 47
GSH fluor: compound fluoresces at 488/530 nm on GSH beads; GSH beads flow cytometry, compound fluorescence 488/530 nm; hits give high values; fluorescence (KMESF) at 10 µM; actives 0.25% (n = 190,000); AID 1776; in the data active means fluorescence above about 89;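 further: glutathione beads carrying GST-tagged Bcl family fusion proteins plus one bare bead set; values are compound well signal with DMSO vehicle wells as background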
RGS8-Gao: modulates binding of RGS8 to human Galphao. multiplexed bead flow cytometry; actives lie on both sides. response (percent of control binding), % at 10 µM. actives 0.34% (n = 220,000); in the data active means response below about 60% or above about 140%; inactive means in between;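 further: Galphao activated as the GDP aluminium fluoride complex binding bead-coupled RGS8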
Target sequence (P09471 whole entry, looked up): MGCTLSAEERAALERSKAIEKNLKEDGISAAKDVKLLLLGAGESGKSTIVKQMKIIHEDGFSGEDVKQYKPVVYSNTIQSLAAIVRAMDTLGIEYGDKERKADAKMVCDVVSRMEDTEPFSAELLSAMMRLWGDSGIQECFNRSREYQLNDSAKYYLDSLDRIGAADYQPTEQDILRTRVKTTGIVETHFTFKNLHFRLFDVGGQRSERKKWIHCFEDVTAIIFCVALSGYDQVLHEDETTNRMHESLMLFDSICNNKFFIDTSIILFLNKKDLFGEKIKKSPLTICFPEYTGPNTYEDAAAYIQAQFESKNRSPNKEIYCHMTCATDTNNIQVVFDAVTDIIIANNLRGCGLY
RGS4-Gao reg: modulates binding of RGS4 to human Galphao; P09471; binding response (% of control), % at 10 µM; actives 0.33% (n = 220,000); Multiplexed bead flow cytometry; actives lie on both sides; in the data active means binding response below about 49% or above about 150%; inactive means in between;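 further: fluorescent Galphao activated with aluminum fluoride binding bead-coupled RGS4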
RGS16-Gao: modulates binding between human RGS16 and Galphao | binding response (% of control), % at 10 µM | AID 1441 | bead-based flow cytometry RGS16-Galphao binding, fluorescence; actives lie on both sides | actives 0.38% (n = 220,000) | O15492+P09471;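 further: Galphao activated by GDP with aluminum fluoride before binding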
Target sequence (O15492 whole entry, looked up): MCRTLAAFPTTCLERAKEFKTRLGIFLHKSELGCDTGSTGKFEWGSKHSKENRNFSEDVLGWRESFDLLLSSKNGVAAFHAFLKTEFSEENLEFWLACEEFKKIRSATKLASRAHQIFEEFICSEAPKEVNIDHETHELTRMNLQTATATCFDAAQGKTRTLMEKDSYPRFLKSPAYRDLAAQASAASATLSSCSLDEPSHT
Target sequence (P09471 whole entry, looked up): as the sequence (P09471 whole entry, looked up) above
RGS7-Gao reg: human RGS7-Galphao interaction regulation. P09471. Multiplexed bead flow cytometry, RGS7-Galphao binding; actives lie on both sides. binding response (% of control), % at 10 µM. actives 0.35% (n = 220,000). AID 1439; in the data active means binding response below about 49% or above about 150%; inconclusive means no clear call, values can overlap the other calls; inactive means in between;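 further: fluorescent Galphao held in activated GDP-AlF4 state binding bead-coupled RGS7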
RGS4-Gao HTS: regulators of human RGS4-Galphao interaction; AID 1504; multiplexed bead flow cytometry, RGS–Galpha-o binding; shares compounds with RGS16-Gao; RGS4–Galpha-o binding response, % at 10 µM; actives 99% (n = 1,600);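 further: fluorescently labeled Galpha-o bound to GDP with aluminium fluoride binding biotinylated RGS beads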
Biotin-avidin: interferes with biotinylated probe binding to avidin beads. shares compounds with RGS16-Gao. streptavidin beads, fluorescein-biotin binding, flow cytometry. inhibition, % at 10 µM. 1,700 tested, under 10 active. AID 1783;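 active means inhibition above 50%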;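 further: median green fluorescence of gated singlet beads compared with DMSO control wells; 0% = DMSO wells and 100% = complete loss of bead fluorescence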
RGS8-Gao confirm: confirmation of regulators of human RGS8-Galphao interaction; binding response (% of control), % at 10 µM; actives 3% (n = 1,700); shares compounds with RGS16-Gao; bead-based flow cytometry RGS8-Galphao binding, fluorescence; actives lie on both sides; in the data active means binding response below about 72% or above about 130%; inactive means in between;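 further: Galphao activated as GDP AlF4 complex before binding bead RGS8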
RGS7-Gao single: RGS7-Galphao interaction regulation, single point confirmation. response (percent of control binding), % at 10 µM. shares compounds with RGS16-Gao. bead-based flow cytometry RGS7-Galphao binding; actives lie on both sides. actives 7.8% (n = 1,700). AID 1837; in the data active means response below about 75% or above about 130%; inactive means in between;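 further: fluorescent Galphao activated with GDP and aluminum fluoride binding bead-coupled RGS7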
RGS16-Gao single: confirmation of regulators of human RGS16-Galphao interaction; bead-based flow cytometry, RGS16-Galphao binding; actives lie on both sides; actives 4% (n = 1,700); response (% of control binding), % at 10 µM; shares compounds with RGS16-Gao; in the data active means response below about 74% or above about 130%; inactive means in between;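 further: Galphao activated as the GDP aluminium fluoride complex binding bead-coupled RGS16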
RGS4-Gao confirm: RGS4-Galphao interaction regulation, single point confirmation | shares compounds with RGS16-Gao | RGS4-Galphao binding, multiplexed bead flow cytometry; actives lie on both sides | binding response (% of control), % at 10 µM | actives 4% (n = 1,700); in the data active means binding response below about 74% or above about 130%; inactive means in between
RGS19-Gao conf: confirmation of regulators of human RGS19-Galphao interaction; actives 5% (n = 1,700); shares compounds with RGS16-Gao; AID 1841; bead-based flow cytometry RGS19-Galphao binding; actives lie on both sides; response (percent of control binding), % at 10 µM; in the data active means response below about 50% or above about 160%; inactive means in between;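 further: 100% = no compound control and 0% = blank background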
* hit, by the source's call; i = inactive; ? = inconclusive; . = no result given; [ ] = another dose, or the depositor's remark. Unless noted, how the calls were made is not given here.

SMILES	Avidin fluor	GSH fluor	RGS8-Gao	RGS4-Gao reg	RGS16-Gao	RGS7-Gao reg	Biotin-avidin	RGS8-Gao confirm	RGS7-Gao single	RGS16-Gao single	RGS4-Gao confirm	RGS19-Gao conf	others
COc1ccc(C(=O)OC(C)CN2CCOCC2)cc1OC (stereo unspecified)	6	6	100.8	103.0	105.4	101.6	.	.	.	.	.	.
CC(=O)N1CCN(C(=S)NCc2ccccc2)CC1	6	16	138.4	109.7	256.9*[activator]	106.3	-2.0	99.3	102.1	97.2	97.4	93.7	RGS4-Gao HTS=109.7*
CC1CCN(c2nnc(N3CCC(C)CC3)c3ccccc23)CC1	0	19	17.5*	20.0*	10.6*	11.7*	0.0	98.8	90.0	96.0	92.3	86.8
Cc1ccc(O)c(C(CC(=O)NC2CCCCC2)c2ccccc2)c1 (stereo unspecified)	10	14	99.5	104.2	102.5	101.0	.	.	.	.	.	.
O=C(O)c1cc(S(=O)(=O)N2CCOCC2)ccc1N1CCCCC1	9	21	98.1	97.1	98.2	100.0	.	.	.	.	.	.
O=c1cc2oc3cc(O)c(O)cc3c(-c3ccccc3O)c-2cc1O	2	.	87.4	89.8	86.1	?	.	.	.	.	.	.
COc1ccc(C(F)(F)F)cc1NC(=O)c1nc2nc(C)cc(C(F)F)n2n1	1	31	30.1*	37.8*	4.5	33.4*	i	99.0	106.5	100.7	102.9	101.2
C(=N\Nc1ccc2ccccc2n1)/c1ccc2c(c1)OCCO2	10	13	140.2*[activator]	111.2	248.8	111.2	0.3	100.8	102.0	101.4	99.3	104.0	RGS4-Gao HTS=111.2*
Cc1c(NC(=O)c2cccs2)cccc1C(=O)O	18	28	100.6	92.0	89.0	89.9	.	.	.	.	.	.
Cc1nn(C)c(C(=O)N/N=C/c2cccc3ccccc23)c1Cl	3	21	38.2*	27.8*	30.9	27.9*	-1.1	98.2	98.0	96.7	99.6	96.9
Cc1cc(C(=O)OCC(=O)NC2CCCCC2)c(C)o1	26	23	101.5	98.7	101.4	99.8	.	.	.	.	.	.
Cc1ccc(OCC(=O)NNC(=O)C(=O)N2CCCC2)c(C)c1	6	20	138.2	118.0	243.7*[activator]	113.2	1.0	101.0	100.1	101.6	99.2	95.0	RGS4-Gao HTS=118.0*
CCN(CC)CCN1C(=O)C(=O)/C(=C(/O)c2c(C)[nH]c(C(=O)OC)c2C)C1c1cccs1 (stereo unspecified)	8	10	102.7	98.2	99.5	99.3	.	.	.	.	.	.
Cc1ccc(C(=O)NC(O)C(Cl)Cl)cc1 (stereo unspecified)	2	19	103.9	161.4*[activator]	175.1*[activator]	113.0	2.1	103.4	102.9	101.7	101.7	106.8
Cc1cccc(C(=O)Nc2nnc(SCC(=O)Nc3ccc4c(c3)oc3ccccc34)s2)c1	12	8	104.8	109.9	102.3	108.6	.	.	.	.	.	.
COc1ccc(NC(=O)c2cc(=O)[nH]c(=O)[nH]2)cc1S(=O)(=O)Nc1ccccc1Cl	11	15	103.0	99.7	98.1	?	.	.	.	.	.	.
CCOC(=O)C1C(c2ccc(O)c(O)c2)NC(=S)NC1(O)C(F)(F)F (stereo unspecified)	6	6	76.3	17.5*	68.3	34.5*	0.5	97.9	98.4	97.4	96.5	102.2
CCn1nnc(NC(=O)CSc2ccc(Cl)cc2)n1	.	34	.	.	.	.	-0.5	96.8	90.0	100.0	92.7	114.3
CCOC(=O)CCC(=O)Nc1cccc([N+](=O)[O-])c1	1	7	105.8	100.8	114.5	102.6	.	.	.	.	.	.
CC/C=C\[C@H](O)[C@H](O)C1=C(C)C(=O)[C@]2(O1)C(=O)N[C@@](OC)(C(=O)c1ccccc1)C2O (stereo partly specified)	7	21	97.5	96.3	98.2	95.2	.	.	.	.	.	.
Cc1ccc(C(c2sc3nc(C)nn3c2O)N2CCN(C(=O)c3ccco3)CC2)cc1 (stereo unspecified)	4	14	75.7	96.9	23.4*	99.6	-0.2	99.4	96.2	99.0	98.9	90.1	RGS4-Gao HTS=96.9*
Clc1cc2nc[nH]c2cc1Cl	6	.	100.9	96.8	100.3	?	.	.	.	.	.	.
CCOC(=O)C1CCN(S(=O)(=O)Cc2ccc(Cl)cc2)CC1	.	34	.	170.3*[activator]	.	163.5*[activator]	0.3	88.2	61.5*	77.7	77.1	60.8
CCCCOCP(=O)(CCCC)COCCCC	1	28	31.6*	23.7*	-0.5	24.6*	0.6	101.6	103.6	102.2	102.3	97.1
CC(C)CC(NC(N)=O)C(=O)OCC(=O)Nc1ccc(OC(F)F)cc1 (stereo unspecified)	10	17	96.0	89.9	98.8	92.6	.	.	.	.	.	.
O=C(N/N=C/c1cc([N+](=O)[O-])ccc1O)c1cc(-c2ccccc2)nc2ccccc12	2	11	67.4	54.2	33.9	42.5*	-0.4	98.9	97.3	97.8	100.9	92.0	RGS4-Gao HTS=54.2*
O=C(CN(Cc1ccccc1C(F)(F)F)C(=O)CNC(=O)c1ccco1)NC1CCCC1	104*	36	100.7	112.5	106.0	170.8*[activator]	-1.2	101.3	105.9	100.1	101.9	106.6	RGS4-Gao HTS=112.5*
Cc1ccccc1CN1C[C@@H]2C[C@@H](c3cnc(N4CCOCC4)s3)N3CCC[C@@]23C1=O	5	9	103.2	95.5	116.5	89.3	.	.	.	.	.	.
O=C(NCc1ccccc1)C1CCC1	6	12	86.1	95.9	13.9*	95.6	0.4	97.9	94.6	97.0	98.4	97.4	RGS4-Gao HTS=95.9*
O=C(CSc1ccccc1)Nc1cc(S(=O)(=O)N2CCOCC2)ccc1N1CCOCC1	1	14	14.6*	22.3*	12.5*	?	-2.2	103.9	102.0	102.8	100.0	129.9
